Assay results as given in PubChem BioAssay AID1347076 (National Center for Advancing Translational Sciences (NCATS), 2019).
Among all 400,000 compounds or so, about 13,000 (3.2%) were called active. Another 18% or so got no clear call; they are omitted. Calls come from the whole dose curve; as a rule, active = well fitted cell-killing curve with a large enough effect; inconclusive = small, poorly fitted or top-dose-only effect, or effect the other way; inactive = flat fitted curve, though single readings scatter. The entries come from a sample that favours actives as a whole.

test: qHTS assay for MDR1-selective chemotherapeutics: Primary screen using the drug-selected MDR subline cells KB-V1; settings: KB-V1 MDR cells viability, CellTiter-Glo, 72 h; series mostly up to 46.1 µM; activity change, negative = cytotoxicity: at the top concentration; note: nearly all actives have a fitted effect of over 60% in size
How it was run: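 Potencies derive from concentration-effect curves fitted to normalized luminescence (CellTiter-Glo) of KB-V1 cells treated for 72 h at 37 degrees C in phenol-red-free DMEM containing 10% FBS.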
% is set by controls: 0 for no effect and ±100 for the full control effect; potency is the fitted concentration of half-maximal effect.

Compound	activity change, negative = cytotoxicity	Potency
COc1cccc(NC(=O)CN(C)C(=O)/C=C/c2cc(OC)ccc2OC)c1		10.3 µM (active)
CCCCc1c(-c2ccc(Br)cc2)ncn1CCc1ccccc1OC		20.6 µM (active)
CCCC(=O)N1CCC1(C)C(=O)NCc1ccc(C(C)C)cc1 (centres undefined)	5.11% (inactive)	
CNC[C@H]1OCc2cnnn2CCCC(=O)N([C@H](C)CO)C[C@@H]1C	-19.9% (inactive)	
CCN1CC(CN(C)Cc2nc(-c3ccc(Cl)cc3)no2)CC1=O (centres undefined)		16.4 µM (active)
CCCCN(C)S(=O)(=O)c1ccc(C(=O)Nc2sc3c(c2C(N)=O)CC(C)(C)NC3(C)C)cc1	0% (inactive)	
CCOC(=O)[C@]12CCCC=C1N(Cc1ccc3c(c1)OCO3)C(=O)[C@H](CC(=O)N1CCN(C(=O)c3ccco3)CC1)C2	0% (inactive)	
COc1cc(NS(=O)(=O)c2ccc(NC(C)=O)cc2)cc(OC)c1	-3.57% (inactive)	
COCCCNC(=O)CNC(=S)N(Cc1cc(OC)c(OC)c(OC)c1)C1CCCC1		20.6 µM (active)
COc1ccc(C2=Nc3ccccc3NC(=O)C2N(C(=O)c2cc3ccccc3[nH]2)c2ccccc2)cc1 (centres undefined)	11% (inactive)	
COc1ccc2cc(C(=O)NCC3CCCO3)[nH]c2c1 (centres undefined)	-5.71% (inactive)	
CC(C)NC(=O)C1(C)CCCCN1Cc1cccc(C(F)(F)F)c1 (centres undefined)	-13.8% (inactive)	
Cc1noc(C)c1S(=O)(=O)Nc1cc(C(F)(F)F)ccc1N1CCOCC1	-15.2% (inactive)	
O=C(C(=O)N1CCC(c2ccccc2)CC1)c1ccccc1	-16.7% (inactive)	
Cc1ccc(C(C)C)cc1OCC(=O)Nc1ccccc1N1CCCC1	-18.6% (inactive)	
CCOC(=O)C1(CCOc2ccccc2)CCN(Cc2cc(OC)c(O)cc2Cl)CC1	-24.4% (inactive)	
CCC(=O)N1CCc2cc(S(=O)(=O)NC(CC(C)C)C(=O)NCCc3cccc(C)c3)ccc21 (centres undefined)	4.3% (inactive)	
Clc1ccccc1CSc1nnc(-c2ccco2)c(-c2ccco2)n1		20.6 µM (active)
Cn1c(=O)nc2n(-c3ccc(Br)cc3)c3cccc(Cl)c3cc-2c1=O	-4.35% (inactive)	
CC1CCN(Cc2nc(-c3ccc(Cl)cc3)no2)CC1	0.287% (inactive)	
O=C(Cc1ccc([N+](=O)[O-])cc1)Nc1ccc(C(=O)N2CCOCC2)cc1	-16.5% (inactive)	
CCOC(=O)N1CCN(S(=O)(=O)c2ccc(OC)cc2)CC1	-6.07% (inactive)	
O=C(C1CCC1)N1CCN(c2ccccc2)CC1	3.49% (inactive)	

Compound	activity change, negative = cytotoxicity	Potency
CCN1C(=O)[C@H]2[C@@H](c3ccc(C(F)(F)F)cc3)N[C@]3(CCCN(Cc4ccc(Br)cc4)C3=O)[C@H]2C1=O	-9.24% (inactive)	
NC(N)=Nc1nc(-c2ccccc2)c2cc(Cl)ccc2n1	1.99% (inactive)	
O=C(Nc1ccc(OC(F)(F)F)cc1)c1ccc2c(c1)no[n+]2[O-]		20.6 µM (active)
Cc1nc(/N=C(\N)NC(=O)NC2CCCCC2)nc2ccccc12		5.17 µM (active)
S=C(NN=Cc1ccccn1)Nc1ccccn1	-22.3% (inactive)	
O=C(Nc1ccccc1C(=O)N1CCCCCC1)c1ccccc1Cl	-6.29% (inactive)	
COc1ccc2c(c1)CCCO[C@]21O[C@H](CCO)C[C@H](O)[C@H]1O	-6.9% (inactive)	
Cc1cc(C(=O)NNC(=O)c2ccccc2O)c(C)o1	-8.82% (inactive)	
COc1cc(S(=O)(=O)N(Cc2cccs2)C2CC2)ccc1-n1cnnn1		4.61 µM (active)
CC1C(=O)N(Cc2cn(CC3CCCCC3)nn2)CCS(=O)(=O)N1Cc1ccc(-c2cccc(N(C)C)c2)cc1 (centres undefined)	2.2% (inactive)	
CCN(CC)CCN(C)C(c1ccnc2ccccc12)c1nnnn1-c1ccc2c(c1)OCCO2 (centres undefined)	-6.74% (inactive)	
CCCNC(=O)c1cc(C2CCCCN2C(=O)OC)on1 (centres undefined)	6.18% (inactive)	
COc1ccc2c(c1)C(SCC(=O)NCc1ccccc1)CC(C)(C)O2 (centres undefined)	-13.6% (inactive)	
CCOc1ccccc1N1CCN(C(=O)c2ccc3[nH]c(C)c(C)c3c2)CC1		6.51 µM (active)
COc1ccc(S(=O)(=O)N2CCC(C(=O)NCc3ccco3)CC2)cc1C	-26.8% (inactive)	
CN(C)CCNC(=O)c1ccc(-c2cn3c(-c4ccc(Oc5ccccc5)cc4)cnc3cn2)cc1	0.255% (inactive)	
Cc1ccc(C(=O)Nc2nc(-c3ccccc3)ns2)cc1	-0.0266% (inactive)	
Cc1ccc(C(=O)N2c3ncnn3C3(CCCCC3)[C@@H]3CCCC[C@@H]32)cc1	-14.7% (inactive)	
C[C@@H]1CN([C@@H](C)CO)C(=O)c2c(c3ccccc3n2C)-c2ccccc2CO[C@H]1CN(C)C(=O)C1CC1	2.91% (inactive)	
Cc1ccc(C)c(N2CCN(C(=O)C3CCC(CNS(=O)(=O)c4cccs4)CC3)CC2)c1 (centres undefined)	-23.1% (inactive)	
C/C(=N\NC(=O)CNc1cccc2ccccc12)c1ccc(Br)s1	-2.25% (inactive)	
O=Nc1c(O)cc(O)c2ccccc12	-0.874% (inactive)	
COc1ccccc1N1CCN(C(=O)c2cc(=O)c3cc(C)cc(C)c3o2)CC1		0.206 µM (active)

Compound	activity change, negative = cytotoxicity	Potency
CCN(CC(=O)Nc1ccccc1OC)C(=O)CC1CC2CCC1C2 (centres undefined)		16.4 µM (active)
CCCN(Cc1cc2cccc(C)c2[nH]c1=O)S(C)(=O)=O	0% (inactive)	
C/C(=N\NC(=O)COc1c(C)cccc1C)c1cccs1	-15.3% (inactive)	
CN(C(=O)CC(NC(=O)c1ccccc1)(c1ccccc1)c1ccccc1)c1ccccc1		10.3 µM (active)
O=C(CSc1ccc(Cl)cc1)NC1CC1	19% (inactive)	
CCc1cccc(NC(=O)Cn2nc(CC)n3c(cc4cc(C)ccc43)c2=O)c1	-19.3% (inactive)	
CC(=O)N1C[C@@H](CO)[C@@H](N(C)C(=O)c2ccco2)C[C@H]1c1ccccc1	12.2% (inactive)	
O=C(Nc1cc(S(=O)(=O)Nc2ccc(Cl)cc2)ccc1O)c1ccc(F)cc1F		23.1 µM (active)
CCn1c(CNc2ccc(OC)cc2)nnc1SCC(=O)c1ccc(OC)cc1	-1.67% (inactive)	
Cc1ccc(C(=O)Nc2ccc(C(=O)O)cc2)cc1S(=O)(=O)Nc1ccccc1	1.49% (inactive)	
Cc1ccc(S(=O)(=O)N2CCN(c3ccccc3)CC2)cc1C	-13.5% (inactive)	
CC(=O)c1cccc(NC(=O)[C@@H](NC(N)=O)C(C)C)c1	0% (inactive)	
CCC1(C)CC(=O)c2c(ccc3oc(C(=O)Nc4ccc(C(C)=O)cc4)c(C)c23)O1 (centres undefined)	-20.1% (inactive)	
O=C(COc1ccccc1F)NNC(=O)c1ccc(N2CCCCC2)c([N+](=O)[O-])c1		16.4 µM (active)
CC(=O)Nc1ccc2nc(NC(=O)CS(=O)(=O)c3ccc(F)cc3)sc2c1	-2.91% (inactive)	
COc1ccc(OC)c(C(=O)NC2CCCc3c2cnn3-c2cc(C)cc(C)c2)c1 (centres undefined)	1.4% (inactive)	
CCOC(=O)c1cccc(NC(=O)CCn2nnc3ccccc32)c1		8.2 µM (active)
N#Cc1ccc[n+](CC(=O)c2ccc(F)cc2)c1	0.435% (inactive)	
CN(CC(=O)NCCc1ccccn1)S(=O)(=O)c1ccc(Cl)cc1	-26.4% (inactive)	
O=C(NC1CCN(C(=S)Nc2ccc(Cl)cc2)CC1)C1CCCCC1	1.93% (inactive)	
CCOc1ccc2nc(N3CCCC(C(=O)Nc4cc(C)ccc4C)C3)sc2c1 (centres undefined)	5.92% (inactive)	
COc1ccc(Br)cc1C1CC(=O)Nc2c1c(C)nn2-c1nc(C)cc(C)n1 (centres undefined)	3.24% (inactive)	
COC(=O)c1ccccc1N=NNc1ccc([N+](=O)[O-])cc1	8.27% (inactive)	
